# Source: PubChem BioAssay
# Compounds with a hit are over-represented: about 3.4% of the library has one in this group of screens.
# hcDAF-12 act: H. contortus DAF-12 nuclear receptor activators, primary screen, cell-based, luminescence, HEK293, lit1-tk-luc reporter; HEK293 hcDAF-12 lit1-tk-luc reporter; 0% DMSO, 100% Δ7-dafachronic acid; activation, % at 6.8 µM; 1.4% of 370,000 active;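 active = activation above the mean of all tested compounds plus 3 SD, cut at about 5.5% in these data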;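 also: 100% = response to 3 µM Δ7-dafachronic acid high control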
# hgDAF-12 ag: H. glycines DAF-12 receptor agonists, primary screen, cell-based, luminescence, HEK293, GAL4 fusion, UAS-luciferase | Nuclear hormone receptor DAF-12 (Heterodera glycines), GAL4 fusion | HEK293 GAL4-hgDAF12 UAS-luciferase reporter, agonist luminescence; normalized to butyrate control | activation, % at 6.8 µM | 1.8% of 370,000 active | AID 687014, 2013;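 active = activation above a cutoff set at the mean of all screened compounds plus 3 SD, cut at about 10% in these data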;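 also: 0% = DMSO wells and 100% = sodium butyrate wells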
# NF-kB expr up: activators of NF-kB expression in neurons, primary screen, cell-based, HTS | 1.6% of 190,000 active | AID 1239, 2008 | fold change at 12.5 µM | human neuronal cells, NF-kB reporter expression; stronger effect = higher value; in the data active = fold change above about 3.3
# ssDAF-12 act: S. stercoralis DAF-12 nuclear receptor activators, primary screen, cell-based, luminescence, HEK293, GRIP1 co-expression, lit1-tk-luc; Nuclear hormone receptor DAF-12 (Strongyloides stercoralis); 1% of 370,000 active; HEK293 ssDAF-12/GRIP1 lit1-tk-luc reporter; % of 3 µM dafachronic acid response; activation, % at 6.8 µM;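 active = activation above the mean over all tested compounds plus 3 SD, cut at about 0.9% in these data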;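 also: 0% = DMSO-only wells and 100% = 3 µM delta7-dafachronic acid wells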
# APP 5'UTR act: activators of APP 5'UTR luciferase reporter, primary screen, SH-SY5Y cells | SH-SY5Y APP 5'UTR luciferase reporter, luminescence; zero percent = DMSO vehicle wells | activation, % at 2 µM | 1% of 190,000 active | AID 1276, 2008;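 active = activation above a set limit, based on mean plus 3 SD of controls, cut at about 140% in these data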
# LXR ag: LXR agonists, Gal4 luciferase reporter, confirmation, counter-screen for hcDAF-12 agonist project, cell-based, luminescence, HEK293, H. contortus campaign; shares compounds with hcDAF-12 act; HEK293 Gal4-LXR tk-luc reporter, 24 h; normalized: DMSO 0%, positive control 100%; activation, % at 6.8 µM; 3,400 tested, under 10 active;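 active = mean percent activation of the reporter above a cutoff set as the average over tested compounds plus their standard deviation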
# Target sequence (P55055 whole entry, looked up, the tested form may be a part): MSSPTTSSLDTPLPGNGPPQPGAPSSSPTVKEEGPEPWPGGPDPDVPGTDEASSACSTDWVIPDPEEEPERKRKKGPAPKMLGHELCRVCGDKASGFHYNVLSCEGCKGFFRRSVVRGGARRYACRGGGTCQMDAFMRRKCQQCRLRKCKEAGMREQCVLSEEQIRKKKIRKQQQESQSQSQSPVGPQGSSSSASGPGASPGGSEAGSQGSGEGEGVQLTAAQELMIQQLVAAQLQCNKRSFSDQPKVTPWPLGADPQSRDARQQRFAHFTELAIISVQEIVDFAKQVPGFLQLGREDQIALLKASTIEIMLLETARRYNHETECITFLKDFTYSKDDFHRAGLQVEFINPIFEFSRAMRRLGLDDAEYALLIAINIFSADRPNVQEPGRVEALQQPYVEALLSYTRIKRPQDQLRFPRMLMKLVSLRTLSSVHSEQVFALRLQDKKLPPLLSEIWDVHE
# hcDAF12 conf: H. contortus DAF-12 receptor agonists, confirmation, cell-based, luminescence, HEK293, lit1-tk-luc, triplicate; shares compounds with hcDAF-12 act; HEK293 hcDAF-12 lit1-tk-luc reporter; % of Δ7-dafachronic acid response; activation, % at 6.8 µM; 61% of 3,400 active; AID 743032, 2013;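 active = mean activation across triplicate tests above the threshold derived from the earlier primary screen, cut at about 5.5% in these data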;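 also: 0% = DMSO only wells and 100% = 3 µM Δ7-dafachronic acid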
# * = called active by the depositor; x = not tested or not shown.
SMILES,hcDAF-12 act,hgDAF-12 ag,NF-kB expr up,ssDAF-12 act,APP 5'UTR act,LXR ag,hcDAF12 conf
O=C(Nc1ccc(Cl)cc1)C1CCCN1S(=O)(=O)c1cccnc1 (centres undefined),-1.2,-0.8,x,-0.3,x,x,x
O=C(N/N=C/c1c(Cl)[nH]c2ccccc12)c1ccc2c(c1)OCCO2,9.1*,8.2,x,1.3*,x,0.4,9.1*
COC(=O)C1=C(Nc2ccccc2NC(=O)c2ccccc2C(=O)O)CSC1,7.5*,9.0,x,1.7*,x,0.0,3.7
c1ccc(OCCNc2ccn3nc(-c4ccccc4)cc3n2)cc1,0.6,9.5,x,-0.7,x,x,x
c1ccc(COc2ccc(OCCCN3CCCC3)cc2)cc1,7.3*,8.2,1.96,0.3,98.8,1.4,9.4*
COc1cc(/C=C2\CCc3ccccc3C2=O)cc(OC)c1OC,-2.7,-4.8,3.07,-1.9,6.9,x,x
Cc1ccccc1C1CCC2(CCC(=O)N2CC[C@@H](O)c2ccccc2)CC1 (some centres undefined),-0.6,-0.9,x,-2.3,x,x,x
O=C1N2CCc3ccccc3C2CS(=O)(=O)N1Cc1ccc(F)cc1 (centres undefined),-3.0,-1.6,x,-0.6,x,x,x
CCCC1CCC2(CC1)CCC2OC(=S)NCCc1ccc(Cl)cc1 (centres undefined),0.2,-2.5,x,-0.8,x,x,x
Cc1ccc(-c2nc3cc(Cl)ccc3o2)cc1,8.2*,8.4,8.49*,0.9*,26.7,1.9,16.1*
CCOC(=O)N1CCN(S(=O)(=O)c2ccc(C(=O)Nc3nc4ccccc4s3)cc2)CC1,2.4,-0.7,1.58,-0.8,-6.4,x,x
O=C(OCc1ccc(CSc2nnc(-c3cccc4ccccc34)o2)cc1)c1ccc(F)cc1,0.5,-0.4,x,-1.8,x,x,x
NC(=O)c1ccc(NC(=O)Nc2ccc3c(c2)OCO3)cc1,1.7,7.5,x,-0.3,x,x,x
CCCC[C@H]1C2CC(OC(=O)Nc3ccccc3Cl)C(C2)[C@H]2CCCCN21 (some centres undefined),-1.6,-4.9,x,-1.2,x,x,x
Cc1ccc(NC(=O)C2CCCN2S(=O)(=O)c2cccnc2)c(C)c1 (centres undefined),-2.2,1.3,x,0.5,x,x,x
CC(C)(C)NC(=S)N/N=C/c1cc(Br)c(O)c(Br)c1,7.4*,1.4,x,0.9,x,-0.2,1.3
N#C/C(=C\c1ccc(C(=O)O)cc1)c1ccccn1,-1.3,0.6,0.93,-0.6,-0.3,x,x
COC(=O)[C@H](C(C)C)N(CCc1cn(Cc2ccc(C)cc2)nn1)S(=O)(=O)c1ccccc1Br,-4.0,-1.0,x,-1.5,x,x,x
COc1cc2c(cc1OC)[C@@H]1Cc3cc4c(cc3[C@H](C2)N1C)OCO4,0.1,-0.8,0.97,-0.6,7.5,x,x
CCn1c(SCC(=O)NCCc2ccccc2)nc2c([nH]c3ccccc32)c1=O,7.2*,3.9,x,0.3,x,-0.1,6.7*
Cc1ccccc1N1CCN(C(=O)CCn2nnc3ccccc32)CC1,8.5*,13.2*,x,-0.4,x,0.9,6.4*
CC(=O)Nc1sc2c(c1-c1nc3ccccc3s1)CNC2,16.1*,1.7,x,1.6*,x,0.0,9.8*
COc1cc(O)c2c(=O)c(-c3ccc(O[C@@H]4O[C@H](CO)[C@@H](O)[C@H](O)[C@H]4O)cc3)coc2c1,7.2*,12.1*,x,0.9,x,1.6,5.5
COC(=O)c1sc(NC(=O)c2oc3ccccc3c2C)nc1C,8.2*,8.0,2.5,0.7,26.6,0.7,4.6
Cc1ccc(Nc2n[nH]c(C)c2[N+](=O)[O-])cc1,1.6,10.3,3.1,0.2,54.3,x,x
O=C(N=Nc1c(O)[nH]c2ccccc12)c1cccs1,14.7*,20.8*,5.62*,1.9*,154.3*,1.4,15.0*
O=C(COC(=O)c1cc([N+](=O)[O-])ccc1Cl)NC1CCCC1,10.2*,0.6,x,-0.3,x,-0.2,0.1
COc1cccc(C(=O)Nc2ccc(NC(=O)c3ccco3)nc2)c1,-0.5,7.0,1.4,-0.7,51.9,x,x
